SW480 rerep: A quantitative high throughput screen for small molecules that induce DNA re-replication in SW480 colon adenocarcinoma cells | Potency, µM (top dose mostly 46.1 µM), for the others: at the highest dose re-replication activation, actives largely listed as activators | 1.8% of 340,000 active | SW480 DNA re-replication, Hoechst DNA content imaging, 48 h; note: % of control where 0% means no effect; nearly all actives have a fitted effect of over 55% in size
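Cells (250 per well) received 23 nL compound or DMSO by pin tool and were kept 48 hr at 37 C, 5% CO2. Nuclei were then stained with Hoechst for 40 min and scanned for DNA content.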
ELG1 genotox: qHTS screen for small molecules that induce genotoxicity in human embryonic kidney (HEK293T) cells expressing luciferase-tagged ELG1. Potency, µM (doses to about 46 µM), without a hit: top-dose activity change, positive = activation, most hits filed as activators. HEK293T ELG1-luciferase reporter, luminescence, 16 h. 1.3% of 330,000 active. AID 504466, 2011; note: % of control where 0% means no effect; nearly all actives have a fitted effect of over 60% in size
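Luminescence read-out: rising ELG1-luciferase signal, reflecting elevated ELG1 protein under genetic stress, flags genotoxic compounds. Cells were treated for 16 hr at 37 °C before ONE-Glo detection.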
ELG1 DNA repair: qHTS screen for small molecules that inhibit ELG1-dependent DNA repair in human embryonic kidney (HEK293T) cells expressing luciferase-tagged ELG1; AID 504467, 2011; HEK293T ELG1-luciferase reporter, luminescence, 16 h; DNA damage induced by 5-fluorouridine; Potency, µM (top dose mostly 46.1 µM), inactives show top-dose activity change, negative = inhibition, hits mostly inhibitors; 2.3% of 330,000 active; note: % is set by controls: 0 for no effect and ±100 for the full control effect; nearly all actives have a fitted effect of over 55% in size
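Quantitative HTS, concentration-response format. 2,000 cells/well co-treated with 5-fluorouridine and compound, 16 hr in 5% CO2 at 37 °C; ONE-Glo luminescence read after 30 min.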
MCF10A rerep: A quantitative high throughput screen for small molecules that induce DNA re-replication in MCF 10a normal breast cells. MCF 10A DNA re-replication, Hoechst nuclear intensity, 48 h. Potency, µM (doses to about 46.1 µM), for the others: at the top dose activity, positive = re-replication, most hits filed as activators. 2.9% of 350,000 active; note: % of control where 0% means no effect; nearly all actives have a fitted effect of over 50% in size
p53 reactivator: qHTS assay for re-activators of p53 using a Luc reporter. H1299 p53-A138V BP100-luciferase reporter, luminescence, 24 h. AID 504706, 2011. Potency, µM (highest dose often 92.2 µM), without a hit: at the top dose activity change, positive = activation, actives largely listed as activators. 0.063% of 320,000 active; note: % of control where 0% means no effect; nearly all actives have a fitted effect of over 45% in size
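H1299 (p53-null), stable ts p53-A138V + BP100-Luc; 1000 cells/well, Opti-MEM/10% FBS; cpd 4 pt, 1:5; 24 h, 37 deg C, 5% CO2; detection reagent 10 min RT; luminescence.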
AT treatment: qHTS Assay for Identifying a Potential Treatment of Ataxia-Telangiectasia; Potency, µM (highest dose often 57.5 µM), for inactives: at the top dose activation, actives largely listed as activators; 0.19% of 320,000 active; F2112 A-T fibroblasts, KAP-1 phosphorylation AlphaLISA; neocarzinostatin DNA damage 30 min before lysis; note: % of control where 0% means no effect; nearly all actives have a fitted effect of over 45% in size
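ATM-like activity read as KAP-1 phosphorylation via AlphaLISA donor/acceptor antibody pairs after lysis and 6 hr at 25C. Cells were ATM-null patient fibroblasts (F2112, hTERT), dosed 60 min, then exposed to the DSB inducer NCS for 30 min.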
Starred values were filed as active, the others as inactive; ? = inconclusive; / = no result given. In the library only some 7.1% were active in any assay of this set; here they are far more common. Calls come from the whole dose curve; as a rule, active = well fitted curve in the direction sought with a large enough effect; inconclusive = small, poorly fitted or top-dose-only effect, or another doubt; inactive = no such curve, though single readings can be large; an effect the other way counts as inactive or inconclusive. Potency is the fitted concentration of half-maximal effect.

SMILES	SW480 rerep	ELG1 genotox	ELG1 DNA repair	MCF10A rerep	p53 reactivator	AT treatment
COc1ccc(C)cc1NC(=O)C(c1ccccc1)N1CCN(CC(=O)NC2CC2)CC1 (stereo unspecified)	10%	0%	-25%	2%	-8%	12%
c1coc(-c2nc3ccccc3s2)c1	-13%	/	/	-14%	/	/
CCCCCCSc1cc(-c2nc3ccc(C)cn3c2NCc2ccccc2)ccc1OC	?	-10%	?	?	11%	23%
O=[N+]([O-])c1cccc(-c2cn3nc(-c4ccccc4)c(-c4ccccc4)nc3n2)c1	5.8µM*	-1%	-2%	?	-2%	2%
COc1cc2c(cc1OC)C1=NC(=O)CN1C(SCc1ccccc1C)=N2	-14%	-2%	10µM*	-2%	1%	2%
C=C1C(=O)C=C2CN(C(=O)c3ccccc3)[C@@](Cc3ccc(F)cc3)(C(=O)OC)[C@@H]12	1.3µM*	-8%	2.9µM*	3.7µM*	-29%	16%
Cc1ccc2c(Cl)c(C)c(N3CCOCC3)nc2n1	8%	/	/	13%	/	/
Cc1ccc(-c2[nH][nH]c(=O)c(=O)c2N=Nc2ccccc2)cc1	-2%	-4%	-9%	-1%	5%	-11%
N#Cc1ccccc1S(=O)(=O)N1CCN(C(=O)Cc2coc3cc(O)ccc23)CC1	2%	1%	0%	18%	4%	4%
CCOc1ccc(NC(=O)NC2CCCCCCC2)cc1	?	10µM*	?	-1%	26%	1%
CCC(C)(C)C1CCC(NC(=O)c2ccc(S(=O)(=O)N3CCOCC3)cc2)CC1 (stereo unspecified)	-3%	-4%	?	6.5µM*	5%	1%
O=C(COC(=O)c1ccc(Cl)cc1[N+](=O)[O-])NNC(=O)c1cccs1	-11%	-1%	?	-1%	10%	-3%
CCCCn1c(-c2ccc(C(C)(C)C)cc2)nc2cc3[nH]c(=O)c(C(C)C)nc3cc21	3%	-9%	-5%	18µM*	/	6%
Cc1[nH]n(-c2ccc([N+](=O)[O-])cc2)c(=O)c1C=NCCc1c(C)[nH]c2ccccc12	/	-11%	26µM*	6%	2%	3%
CCc1cccc(NC(=O)c2ccc(CNc3c(N4CCCC4)c(=O)c3=O)cc2)c1	-11%	2%	-1%	-6%	7%	0%
COc1ccc(/C=C2\CN(Cc3ccccc3)C/C(=C\c3ccc(OC)cc3OC)C2=O)c(OC)c1	?	1%	?	?	2%	-10%
CCOC(=O)CN1C(=O)C(C)(C)Oc2ccc(C(=O)Nc3ccccc3OC)cc21	-9%	-9%	18µM*	?	-4%	-3%
COc1ccc(-c2cc(-c3ccccc3)nc(SCC(=O)Nc3nccs3)c2C#N)cc1	-5%	-2%	?	?	5%	1%
Cc1ccc(S(=O)(=O)Nc2cccc3ncccc23)s1	?	?	?	4.6µM*	-58%	32%
CCOC(=O)c1sc(/N=C/c2c(O)ccc3ccccc23)cc1C	-10%	0%	?	15µM*	14%	8%
C=CCOC(=O)C1=C(C)NC(SCC(=O)N(CC)CC)=C(C#N)C1c1ccco1 (stereo unspecified)	-4%	-11%	8.2µM*	?	-19%	4%
CCOc1ccc(NC(=O)CN(C)C(=O)C2CC(=O)N(c3cccc(SC)c3)C2)cc1OCC (stereo unspecified)	-18%	/	/	15%	/	/
COc1cccc(-c2cc(C(=O)N3CCOCC3)no2)c1	-4%	?	?	4%	?	4%
COc1ccccc1NC(=O)CSc1nc2ncccc2[nH]1	-2%	-5%	-4%	5%	-9%	0%
Cc1onc(-c2c(Cl)cccc2Cl)c1C(=O)Nc1nccs1	-2%	-22%	23µM*	30%	-8%	1%
SMILES	SW480 rerep	ELG1 genotox	ELG1 DNA repair	MCF10A rerep	p53 reactivator	AT treatment
COc1cccc(CNC(=O)COC(=O)CCS(=O)(=O)c2ccc(C)cc2)c1	?	2%	9%	?	0%	-3%
CC(C)(C)NC(=O)CC1C[C@H](C(=O)N2CCCCC2)[C@@]2(CCc3ccccc3)c3[nH]c4ccccc4c3CCN2C1=O (stereo partly specified)	-1%	2%	13%	-11%	7%	8%
COc1ccc(-c2cc(=O)c3ccccc3s2)cc1	-23%	2.3µM*	?	-13%	?	5%
O=C(NC1CCCc2c1cnn2-c1ccccc1F)c1ccccc1N1CCOCC1 (stereo unspecified)	-6%	-6%	-4%	-26%	-11%	-3%
CC(=O)Nc1cccc(OCc2cnc(Cl)s2)c1	13%	13%	?	0.15µM*	6%	-1%
CCCSS/C(CCO)=C(/C)N(C=O)Cc1cnc(C)nc1N	?	/	/	13µM*	/	/
c1ccc(-n2ncc3c(NCc4ccco4)ncnc32)cc1	21µM*	10µM*	?	13µM*	20%	9%
O=[N+]([O-])c1ccc(NC(=S)NCc2ccc(F)cc2)cc1	?	1%	?	16µM*	-31%	1%
COC(=O)c1ccc(S(=O)(=O)N2CCCN(Cc3cccc(Br)c3F)CC2)n1C	?	-1%	?	14%	-2%	40µM*
CCOC(=O)/C(=C\c1ccccc1)C(=O)c1cc(C(C)=O)c(Nc2ccccc2)s1	11%	-32%	?	20%	-12%	-9%
Cc1ccccc1Cn1c(=O)n(CCCC(=O)NCc2ccco2)c(=O)c2ccccc21	3%	-3%	?	2%	-4%	0%
COc1ccc(N=c2cc(-c3ccc(O)cc3)oc3ccccc23)cc1	0%	-5%	?	?	16%	1%
O=C(NC12CC3CC(CC(C3)C1)C2)c1ccc(-c2ccccc2Cl)o1	9%	?	?	16µM*	?	3%
CN(Cc1cn(C)nc1-c1ccc(Oc2ccccc2)cc1)Cc1cnc2ccccn12	-3%	-8%	?	23µM*	-1%	3%
